# From PubChem BioAssay (Tox21)
# Records with an inconclusive call do not appear. Entries that show only a call come without a potency. A number with no mark means an inactive call. Calls of active or inactive are those of the source. Calls follow the shape of the dose curve; as a rule, active = well fitted activation curve with a large enough effect in the signal ratio in the repeat runs (not every such curve was filed as active); inconclusive = weak or mixed curves; inactive = flat fitted curve, though single readings scatter; the % refers to the signal ratio.
# Test: p53 small molecule agonists, cell-based qHTS assay (AID 1963582)
# Outline: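 Quantitative HTS in p53RE-bla cells: after a 5 h settling period, compounds delivered in DMSO were left on cells for 16 h at 37 C, and reporter induction was measured as fluorescence following 2 h substrate loading.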
# Potency is read from the fitted curve at half-maximal effect.
Structure (SMILES),Potency,activation
O=C(O)CCCc1ccccc1,inactive,–
COC(=O)c1ccccc1Cl,inactive,–
Cc1oc(=O)oc1COC(=O)[C@@H]1N2C(=O)[C@@H](NC(=O)[C@H](N)c3ccccc3)[C@H]2SC1(C)C,inactive,–
CCCCCCCCCCCC(C)=O,inactive,–
O=C1C=CCCC1,inactive,–
O=C1CCCCCCCCCCCCCC1,inactive,–
CO[Si](CCCn1c(=O)n(CCC[Si](OC)(OC)OC)c(=O)n(CCC[Si](OC)(OC)OC)c1=O)(OC)OC,inactive,–
C1CCN(CN2CCCCC2)CC1,inactive,–
CC(C)Oc1ccccc1O,inactive,–
Clc1cc(Cl)c(-c2c(Cl)c(Cl)cc(Cl)c2Cl)cc1Cl,inactive,–
CNC(=O)N(c1ccccc1)c1ccccc1,inactive,–
CC1OC(=O)C(C)OC1=O (configuration not stated),inactive,–
CCOc1ccc(NC(=O)OC(C)C)cc1OCC,inactive,–
CCOC(=O)C(=O)c1csc(NC=O)n1,inactive,–
O=C(/C=C/c1ccccc1)OC/C=C/c1ccccc1,inactive,–
C=C(C)C(=O)OCCCC,inactive,–
FC(F)(F)C(F)(F)C(F)(F)C(F)(F)C(F)(F)C(F)(F)C(F)(F)C(F)(F)C(F)(F)C(F)(F)F,–,-0.0202% [at 5.99 µM]
CCCC(=O)C(CC)Sc1ccoc1C (configuration not stated),inactive,–
CN(C)CCOCCN(C)CCO,inactive,–
CCCCCCCCCCCCCCCCCC#N,inactive,–
CC(C)CCCC(=O)O,inactive,–
OCCCCCCO,41.3 µM (active),–
O=c1cccccc1O,inactive,–
OCC(CO)n1cnc(-c2ccc(F)cc2)c1-c1ccnc(Oc2ccccc2)n1,inactive,–
CC(=O)OCC(C)C,inactive,–
C=CC(=O)OCC[N+](C)(C)C,inactive,–
NC(=O)C(=O)N/N=C/c1ccc([N+](=O)[O-])o1,inactive,–
